Results: PubChem BioAssay (Tox21)
Records with an inconclusive call do not appear. Activity calls are given as the source filed them. Unless noted, calls follow the shape of the dose curve; as a rule, active = well fitted curve in the direction sought with a large enough effect in the repeat runs; inconclusive = weak or mixed curves; inactive = no such curve, though single readings can be large; an effect the other way counts as inactive or inconclusive.

Key:
[1] = biological target: Progesterone receptor (Homo sapiens) (UniProt P06401); assay: qHTS assay to identify small molecule antagonists of the progesterone receptor (PR) signaling pathway (AID 1346795; active = well fitted inhibition curve with a large enough effect in the signal ratio in the repeat runs, not every such curve was filed as active; the % refers to the signal ratio)
Sequence of Progesterone receptor (Homo sapiens) (P06401 whole entry, looked up): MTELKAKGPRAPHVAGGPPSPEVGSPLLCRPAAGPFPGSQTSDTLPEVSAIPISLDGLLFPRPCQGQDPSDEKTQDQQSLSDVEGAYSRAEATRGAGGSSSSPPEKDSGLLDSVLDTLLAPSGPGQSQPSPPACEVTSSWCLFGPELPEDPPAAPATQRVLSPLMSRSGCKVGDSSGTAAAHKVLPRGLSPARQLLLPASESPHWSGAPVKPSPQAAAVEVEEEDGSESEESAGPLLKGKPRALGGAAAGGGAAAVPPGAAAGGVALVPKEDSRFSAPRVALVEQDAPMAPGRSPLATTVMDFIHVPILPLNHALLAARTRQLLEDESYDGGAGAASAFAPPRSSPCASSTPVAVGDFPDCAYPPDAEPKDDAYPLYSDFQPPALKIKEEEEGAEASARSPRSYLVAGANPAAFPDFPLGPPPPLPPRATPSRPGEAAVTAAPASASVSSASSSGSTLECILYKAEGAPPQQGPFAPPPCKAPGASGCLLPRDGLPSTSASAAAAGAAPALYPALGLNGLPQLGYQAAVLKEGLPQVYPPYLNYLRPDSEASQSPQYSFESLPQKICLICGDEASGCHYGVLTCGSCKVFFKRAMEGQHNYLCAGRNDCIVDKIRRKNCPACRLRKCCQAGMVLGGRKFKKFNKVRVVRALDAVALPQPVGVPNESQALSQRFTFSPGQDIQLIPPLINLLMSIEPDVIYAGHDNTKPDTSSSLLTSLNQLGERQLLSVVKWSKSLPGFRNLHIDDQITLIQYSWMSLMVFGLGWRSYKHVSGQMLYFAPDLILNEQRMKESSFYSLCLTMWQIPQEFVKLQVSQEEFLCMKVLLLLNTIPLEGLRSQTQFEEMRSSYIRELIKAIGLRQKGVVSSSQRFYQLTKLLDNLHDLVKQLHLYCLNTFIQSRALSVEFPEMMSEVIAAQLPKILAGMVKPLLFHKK
Method in brief: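 Antagonist mode: compounds tested against 1 nM (final) promegestone stimulation in HEK293T cells expressing PR-UAS-bla reporter, 16 hr at 37C, 5% CO2; beta-lactamase activity detected via B/G FRET substrate after 2 hr at room temperature.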

[2] = qHTS assay to identify small molecule antagonists of the progesterone receptor (PR) signaling pathway - cell viability counter screen (AID 1346798); also: series mostly up to about 92 µM; nearly all actives have a fitted effect of over 50% in size
Method in brief: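 Counter screen for cytotoxicity: viability of PR-UAS-bla HEK293T cells was measured with CellTiter-Glo luminescence following 16 hr compound exposure in the presence of R5020.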

[3] = qHTS assay to identify small molecule agonists of the progesterone receptor (PR) signaling pathway - cell viability counter screen (AID 1346799; calls by dose curve; also: nearly all actives have a fitted effect of over 45% in size; also: potency is read from the fitted curve at half-maximal effect)
Method in brief: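 Cells (PR-UAS-bla HEK293T) are plated at 3,000/well in 2% charcoal-stripped FBS medium, rested 6 hr, dosed and incubated 16 hr at 37C. CellTiter-Glo is then added and luminescence measured after 30 min at room temperature.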

[4] = qHTS assay to identify small molecule antagonists of the TGF-beta/Smad signaling pathway - cell viability counter screen (AID 1346824); also: nearly all actives have a fitted effect of over 50% in size
Method in brief: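 SBE-bla HEK 293T cells, incubated overnight, then compound plus 0.25 ng/mL TGF-beta1 (stock added) for 5 hr at 37 C. Viability was read in the same wells by CellTiter-Glo luminescence after 30 min at room temperature.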

[5] = qHTS assay to identify small molecule agonists of the TGF-beta/Smad signaling pathway - cell viability counter screen (AID 1346829); also: top concentration of the series differs between compounds; nearly all actives have a fitted effect of over 45% in size
Method in brief: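 Same-well cytotoxicity: CellTiter-Glo added after the 2 hr room-temperature beta-lactamase substrate step, luminescence measured 30 min later; cells had 5 hr of compound at 37 C.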

[6] = qHTS assay to identify small molecule agonists of the TGF-beta/Smad signaling pathway (AID 1346859; active = well fitted activation curve with a large enough effect in the signal ratio in the repeat runs, not every such curve was filed as active; the % refers to the signal ratio; also: series mostly up to about 77 µM)
Method in brief: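 Reporter line: HEK 293T with stably integrated SBE-controlled beta-lactamase. Compound exposure lasts 5 hr at 37 C and 5% CO2; substrate loading follows for 2 hr at room temperature, with emission read at 460 and 530 nm.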

[7] = biological target: Thyrotropin-releasing hormone receptor (Homo sapiens) (UniProt P34981); assay: qHTS assay to identify small molecule antagonists of the thyrotropin-releasing hormone receptor (TRHR) signaling pathway (AID 1346877; active = well fitted inhibition curve with a large enough effect in the repeat runs, not every such curve was filed as active; also: series mostly up to about 51 µM)
Sequence of Thyrotropin-releasing hormone receptor (Homo sapiens) (P34981 whole entry, looked up): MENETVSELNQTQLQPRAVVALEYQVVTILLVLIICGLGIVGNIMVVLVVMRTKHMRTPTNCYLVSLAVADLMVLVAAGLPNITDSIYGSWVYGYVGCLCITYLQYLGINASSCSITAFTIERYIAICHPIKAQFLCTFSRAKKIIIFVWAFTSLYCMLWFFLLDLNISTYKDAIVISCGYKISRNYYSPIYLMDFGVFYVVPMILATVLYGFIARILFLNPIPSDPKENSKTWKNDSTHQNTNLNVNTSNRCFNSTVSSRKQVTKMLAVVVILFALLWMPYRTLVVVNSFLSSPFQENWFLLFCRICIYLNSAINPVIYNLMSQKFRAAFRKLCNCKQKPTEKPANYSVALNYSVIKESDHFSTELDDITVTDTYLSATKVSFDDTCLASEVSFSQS
Method in brief: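 Cells (TRHR-HEK293) are plated and kept 18 h at 37 °C/5% CO2. A calcium-sensitive dye is added for 2 h, compound follows for 5 min at room temperature, and TRH is then given at 1 nM final.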

[8] = biological target: Thyrotropin-releasing hormone receptor (Homo sapiens) (UniProt P34981); assay: qHTS assay to identify small molecule agonists of the thyrotropin-releasing hormone receptor (TRHR) signaling pathway (AID 1346891; calls by dose curve;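 also: HEK293 cells expressing TRHR with calcium dye readout; series mostly up to about 58 µM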)
Method in brief: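 Cells: TRHR-Hek293, seeded and incubated 18 h. Dye loading: 2 h at 37 °C. Compound added from DMSO stock by pin tool. Read-out: kinetic calcium fluorescence over 3 min.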

[9] = Human pregnane X receptor (PXR) small molecule agonists, qHTS cell viability counter screen (AID 1346977); also: nearly all actives have a fitted effect of over 50% in size
Method in brief: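 Cytotoxicity counter screen run in the same wells as the PXR luciferase assay, using PXR-Luc HepG2 cells in charcoal-stripped serum medium. Viability: CellTiter-Fluor fluorescence after 24hr compound treatment.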

[10] = Caspase-3/7 induction in HepG2 cells by small molecules, qHTS assay (AID 1346978); also: nearly all actives have a fitted effect of over 15% in size
Method in brief: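 Wild-type HepG2 cells, 2,000/well, settled 5 hr at 37 C and 5% CO2, then compound-treated for 17 hr; caspase-3/7 activity read by luminescent Caspase-Glo 3/7 after 30 min at room temperature.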

[11] = Caspase-3/7 induction in CHO-K1 cells by small molecules, qHTS cell viability counter screen (AID 1346979); also: nearly all actives have a fitted effect of over 35% in size
Method in brief: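 Cytotoxicity counter screen run in parallel with the caspase-3/7 assay: CHO-K1 cells, 16hr compound treatment at 37C, then CellTiter-Fluor for 1hr before fluorescence reading.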

[12] = Caspase-3/7 induction in CHO-K1 cells by small molecules, qHTS assay (AID 1346980); also: nearly all actives have a fitted effect of over 15% in size
Method in brief: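 Wild-type CHO-K1 cells exposed to compounds for 17hr at 37 C, 5% CO2. Caspase-3/7 activity then measured by Caspase-Glo 3/7 luminescence after 30min at room temperature.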

[13] = Caspase-3/7 induction in HepG2 cells by small molecules, qHTS cell viability counter screen (AID 1346981); also: series mostly up to about 92 µM; nearly all actives have a fitted effect of over 30% in size
Method in brief: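 Steps: seed 2,000 HepG2 cells per well; incubate 5 hr at 37 C; pin-add compounds in DMSO; incubate 16 hr; add CellTiter-Fluor; after 1 hr at 37 C and 5% CO2, read fluorescence.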

[14] = biological target: Nuclear receptor subfamily 1 group I member 2 (Homo sapiens) (UniProt O75469); assay: Human pregnane X receptor (PXR) small molecule agonists, qHTS assay (AID 1346982); also: nearly all actives have a fitted effect of over 35% in size; also: potency is read from the fitted curve at half-maximal effect
Sequence of Nuclear receptor subfamily 1 group I member 2 (Homo sapiens) (O75469 whole entry, looked up): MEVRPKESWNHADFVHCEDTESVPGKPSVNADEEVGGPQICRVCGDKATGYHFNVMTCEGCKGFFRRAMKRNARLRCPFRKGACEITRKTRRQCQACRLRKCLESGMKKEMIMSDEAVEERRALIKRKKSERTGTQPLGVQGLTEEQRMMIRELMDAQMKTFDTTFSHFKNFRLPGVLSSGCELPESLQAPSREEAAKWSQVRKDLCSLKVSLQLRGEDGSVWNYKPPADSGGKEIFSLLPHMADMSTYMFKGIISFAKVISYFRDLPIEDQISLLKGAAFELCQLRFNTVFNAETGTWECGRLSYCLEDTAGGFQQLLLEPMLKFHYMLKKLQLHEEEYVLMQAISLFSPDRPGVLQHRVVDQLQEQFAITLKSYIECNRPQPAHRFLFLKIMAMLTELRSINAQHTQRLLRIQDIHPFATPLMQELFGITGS
Method in brief: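 Agonist mode qHTS: PXR-Luc HepG2 cells plated 5 hr before DMSO-dissolved compounds were pinned in, cultured 24 hr at 37 C, 5% CO2; ONE-Glo luminescence readout.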

[15] = biological target: Cytochrome P450 2D6 (Homo sapiens) (UniProt P10635); assay: Cytochrome P450 Family 2 Subfamily D Member 6 (CYP2D6) small molecule antagonists: luciferase reporter qHTS assay (AID 1671196); also: nearly all actives have a fitted effect of over 50% in size; also: potency is read from the fitted curve at half-maximal effect; as to activity change, negative = inhibition: series mostly up to about 120 µM
Sequence of Cytochrome P450 2D6 (Homo sapiens) (P10635 whole entry, looked up): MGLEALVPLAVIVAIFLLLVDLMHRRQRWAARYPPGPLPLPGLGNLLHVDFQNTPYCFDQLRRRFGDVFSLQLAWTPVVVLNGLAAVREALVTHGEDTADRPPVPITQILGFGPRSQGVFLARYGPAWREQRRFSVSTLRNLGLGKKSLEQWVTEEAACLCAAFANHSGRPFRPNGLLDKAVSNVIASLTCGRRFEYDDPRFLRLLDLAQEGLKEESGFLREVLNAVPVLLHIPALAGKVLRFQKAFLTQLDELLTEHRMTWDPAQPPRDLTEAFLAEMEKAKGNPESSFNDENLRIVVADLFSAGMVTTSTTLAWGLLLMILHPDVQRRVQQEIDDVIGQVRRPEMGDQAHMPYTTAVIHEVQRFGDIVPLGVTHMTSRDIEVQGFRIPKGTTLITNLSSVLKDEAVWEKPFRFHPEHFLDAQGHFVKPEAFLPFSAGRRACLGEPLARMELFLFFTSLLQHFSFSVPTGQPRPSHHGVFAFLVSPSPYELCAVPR
Method in brief: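 P450-Glo format: CYP2D6 converts a proluciferin substrate to luciferin in an NADPH-driven reaction lasting 1 h at room temperature. Light output, proportional to CYP2D6 activity, reflects interference by test chemicals.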

[16] = biological target: Cytochrome P450 2C19 (Homo sapiens) (UniProt P33261); assay: Cytochrome P450 Family 2 Subfamily C Member 19 (CYP2C19) small molecule antagonists: luciferase reporter qHTS assay (AID 1671197); also: nearly all actives have a fitted effect of over 65% in size; also: potency is read from the fitted curve at half-maximal effect; as to activity change, negative = inhibition: series mostly up to about 120 µM
Sequence of Cytochrome P450 2C19 (Homo sapiens) (P33261 whole entry, looked up): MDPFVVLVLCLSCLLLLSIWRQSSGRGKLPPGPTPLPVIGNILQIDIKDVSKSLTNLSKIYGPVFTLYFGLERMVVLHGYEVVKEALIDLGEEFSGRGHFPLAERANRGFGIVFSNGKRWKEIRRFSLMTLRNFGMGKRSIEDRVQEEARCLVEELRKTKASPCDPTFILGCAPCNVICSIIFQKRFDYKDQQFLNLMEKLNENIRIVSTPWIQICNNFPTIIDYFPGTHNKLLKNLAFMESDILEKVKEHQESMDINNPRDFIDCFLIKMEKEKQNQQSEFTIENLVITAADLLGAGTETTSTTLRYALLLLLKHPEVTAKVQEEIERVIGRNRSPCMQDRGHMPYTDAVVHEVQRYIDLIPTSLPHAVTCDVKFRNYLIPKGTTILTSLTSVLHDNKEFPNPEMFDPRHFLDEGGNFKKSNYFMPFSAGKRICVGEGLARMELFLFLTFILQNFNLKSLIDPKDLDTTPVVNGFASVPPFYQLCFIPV
Method in brief: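 Quantitative high-throughput screen of the Tox21 library using CYP2C19 with proluciferin substrate. Reaction: NADPH regeneration, 37C, 1 h, after 10 min compound preincubation at room temperature. Readout: luminescence.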

[17] = biological target: Cytochrome P450 2C9 (Homo sapiens) (UniProt P11712); assay: Cytochrome P450 Family 2 Subfamily C Member 9 (CYP2C9) small molecule antagonists: luciferase reporter qHTS assay (AID 1671198); also: nearly all actives have a fitted effect of over 50% in size; also: potency is read from the fitted curve at half-maximal effect; as to activity change, negative = inhibition: series mostly up to about 120 µM
Sequence of Cytochrome P450 2C9 (Homo sapiens) (P11712 whole entry, looked up): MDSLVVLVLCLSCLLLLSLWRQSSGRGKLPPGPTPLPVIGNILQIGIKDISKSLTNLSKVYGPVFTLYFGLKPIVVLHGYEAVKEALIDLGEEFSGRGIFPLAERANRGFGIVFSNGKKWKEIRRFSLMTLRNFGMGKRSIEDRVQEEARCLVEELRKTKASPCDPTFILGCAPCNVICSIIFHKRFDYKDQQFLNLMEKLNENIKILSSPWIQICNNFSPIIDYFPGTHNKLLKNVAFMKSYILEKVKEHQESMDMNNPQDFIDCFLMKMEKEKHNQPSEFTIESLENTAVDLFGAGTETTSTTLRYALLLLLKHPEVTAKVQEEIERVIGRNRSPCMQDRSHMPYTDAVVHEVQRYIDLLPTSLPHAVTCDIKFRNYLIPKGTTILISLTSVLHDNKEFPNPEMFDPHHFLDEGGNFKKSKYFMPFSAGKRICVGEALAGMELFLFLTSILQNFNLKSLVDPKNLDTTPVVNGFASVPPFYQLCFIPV
Method in brief: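 P450-Glo proluciferin substrate with CYP2C9 enzyme; 10 min RT preincubation, then NADPH regeneration 1 h at 37C; luciferin detection reagent 20 min RT, luminescence in relative luminescence units.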
% is scaled to controls: 0 for no effect and ±100 for the full control effect.

CC1(C)C(=O)N(CO)C(=O)N1CO
inactive: Potency [1] | Potency [2] | Potency [3] | Potency [4] | Potency [5] | Potency [6] | Potency [7] | Potency [8] | Potency [9] | Potency [10] | Potency [11] | Potency [12] | Potency [13] | Potency [14] | Potency [15] | Potency [16] | Potency [17]

Clc1cccnc1
inactive: Potency [1] | Potency [2] | Potency [3] | Potency [4] | Potency [5] | Potency [6] | Potency [7] | Potency [8] | Potency [9] | Potency [10] | Potency [11] | Potency [12] | Potency [13] | Potency [14] | Potency [15] | Potency [16] | Potency [17]

CCOC(/C=C(\C)CCC=C(C)C)OCC
inactive: Potency [1] | Potency [2] | Potency [3] | Potency [4] | Potency [5] | Potency [6] | Potency [7] | Potency [8] | Potency [9] | Potency [10] | Potency [11] | Potency [12] | Potency [13] | Potency [14] | Potency [15] | Potency [17]

OCCC(O)CO (stereo not given)
inactive: Potency [1] | Potency [2] | Potency [3] | Potency [4] | Potency [5] | Potency [6] | Potency [7] | Potency [8] | Potency [9] | Potency [10] | Potency [11] | Potency [12] | Potency [13] | Potency [14] | Potency [15] | Potency [16] | Potency [17]

CC(C)c1ccccc1N
inactive: Potency [1] | Potency [2] | Potency [3] | Potency [4] | Potency [5] | Potency [6] | Potency [7] | Potency [8] | Potency [9] | Potency [10] | Potency [11] | Potency [12] | Potency [13] | Potency [15]
active: Potency [14] 61.1 µM | Potency [16] 39.9 µM

CCC1CCCCC1
inactive: Potency [1] | Potency [2] | Potency [3] | Potency [4] | Potency [5] | Potency [6] | Potency [7] | Potency [8] | Potency [9] | Potency [10] | Potency [11] | Potency [12] | Potency [13] | Potency [14] | Potency [15] | Potency [16] | Potency [17]

CCCCCCS
inactive: Potency [1] | Potency [2] | Potency [3] | Potency [4] | Potency [5] | Potency [6] | Potency [7] | Potency [8] | Potency [9] | Potency [10] | Potency [11] | Potency [12] | Potency [13] | Potency [14] | Potency [15] | Potency [16] | Potency [17]

CCCCCCCOC(=O)c1ccccc1C(=O)OCCCCCCC
inactive: Potency [1] | Potency [2] | Potency [3] | Potency [4] | Potency [5] | Potency [6] | Potency [7] | Potency [8] | Potency [9] | Potency [10] | Potency [12] | Potency [13] | Potency [14] | Potency [15]
active: Potency [16] 39.9 µM | Potency [17] 17.8 µM

COc1ccccc1C=O
inactive: Potency [1] | Potency [2] | Potency [3] | Potency [4] | Potency [5] | Potency [6] | Potency [9] | Potency [10] | Potency [11] | Potency [12] | Potency [13] | Potency [14] | Potency [15] | Potency [16] | Potency [17]

C=CC(=C)CC/C=C(\C)CCC=C(C)C
inactive: activity change, negative = inhibition [1] -8.93% [at 18.9 µM] | activity change, negative = cytotoxicity [2] -3.03% [at 18.9 µM] | activity change, negative = cytotoxicity [3] 7.16% [at 19 µM] | viability change, negative = cytotoxic [4] 6.24% [at 15.8 µM] | activity change, negative = cytotoxicity [5] 1.59% [at 15.8 µM] | activation [6] -1.49% [at 15.8 µM] | activity, negative = inhibition [7] -4.91% [at 10.5 µM] | activation [8] 0.335% [at 11.8 µM] | activity change, negative = cytotoxicity [9] 6.03% [at 19 µM] | caspase activation [10] 0.847% [at 19 µM] | activity change, negative = cytotoxicity [11] -0.798% [at 19 µM] | caspase-3/7 activation [12] 0.541% [at 19 µM] | activity change, negative = cytotoxicity [13] -2.86% [at 19 µM] | activity change, negative = inhibition [15] -7.39% [at 23.6 µM]

SCCCCCCCCS
inactive: Potency [1] | Potency [2] | Potency [3] | Potency [4] | Potency [5] | Potency [6] | Potency [7] | Potency [8] | Potency [9] | Potency [10] | Potency [11] | Potency [12] | Potency [15] | Potency [16] | Potency [17]

NC(=O)c1ccccc1N
active: Potency [16] 35.8 µM
inactive: Potency [1] | Potency [2] | Potency [3] | Potency [4] | Potency [5] | Potency [6] | Potency [7] | Potency [8] | Potency [9] | Potency [10] | Potency [11] | Potency [12] | Potency [13] | Potency [14] | Potency [17]

C[Si](C)O[Si](C)C
inactive: Potency [1] | Potency [2] | Potency [3] | Potency [4] | Potency [5] | Potency [6] | Potency [9] | Potency [10] | Potency [11] | Potency [12] | Potency [13] | Potency [14] | Potency [15] | Potency [16] | Potency [17]

CCOC(=O)COc1ccc(C)cc1
inactive: Potency [1] | Potency [2] | Potency [3] | Potency [4] | Potency [5] | Potency [6] | Potency [7] | Potency [8] | Potency [9] | Potency [10] | Potency [11] | Potency [12] | Potency [13] | Potency [15] | Potency [16]

CCOC(OCC)C(=O)c1ccccc1
inactive: Potency [1] | Potency [2] | Potency [3] | Potency [4] | Potency [5] | Potency [6] | Potency [7] | Potency [8] | Potency [9] | Potency [10] | Potency [12] | Potency [13] | Potency [14] | Potency [15] | Potency [16] | Potency [17]

CCCC(CC)CCCCCCCN (stereo not given)
inactive: Potency [1] | Potency [2] | Potency [4] | Potency [5] | Potency [6] | Potency [7] | Potency [8] | Potency [9] | Potency [10] | Potency [11] | Potency [12] | Potency [13]
active: Potency [3] 28 µM | Potency [15] 817 nM | Potency [16] 0.365 µM | Potency [17] 25.8 µM
